Measurements: PubChem BioAssay (Tox21)
Inconclusive results are not listed. The source made the active and inactive calls. Unless noted, the call rests on the fitted dose curve.

Key:
[1] = qHTS assay to identify small molecule agonists of the sonic hedgehog signaling (Shh) pathway (AID 1259368);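 further: NIH/3T3-derived 3T3Gli1-Luc cells carrying a stable Gli1-driven firefly luciferase reporter; series mostly up to about 92 µM; nearly all actives have a fitted effect of over 15% in size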
How it was run: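 Following a 24 hr incubation with DMSO-dissolved compounds at 37 C, 5% CO2, Gli1-Luc NIH/3T3-derived cells received luciferase reagent for 30 min at room temperature prior to luminescence measurement.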

[2] = qHTS assay to identify small molecule antagonists of the sonic hedgehog signaling (Shh) pathway (AID 1259369); further: nearly all actives have a fitted effect of over 45% in size
How it was run: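 Read-out is luminescence from a firefly luciferase gene controlled by the Gli1 response element, in 3T3Gli1-Luc cells pre-incubated 4hr then exposed to compounds and conditioned medium for 24hr.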

[3] = molecular target: Estrogen receptor beta (Homo sapiens) (UniProt Q92731); experiment: qHTS assay to identify small molecule agonists of the estrogen receptor beta (ER-beta) signaling pathway (AID 1259377; active means well fitted activation curve with a large enough effect in the signal ratio in the repeat runs, not every such curve was filed as active; the % refers to the signal ratio)
How it was run: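 HEK293T ER-beta-UAS-bla; 2% charcoal-stripped FBS; cells pre-incubated 6 hr, compound 16 hr, 37C/5% CO2; LiveBLAzer B/G FRET substrate 2 h RT; fluorescence intensity read.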

[4] = molecular target: Estrogen receptor beta (Homo sapiens) (UniProt Q92731); experiment: qHTS assay to identify small molecule antagonists of the estrogen receptor beta (ER-beta) signaling pathway (AID 1259378; active means well fitted inhibition curve with a large enough effect in the signal ratio in the repeat runs, not every such curve was filed as active; the % refers to the signal ratio)
How it was run: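 ER-beta-UAS-bla HEK293T cells in 2% charcoal-stripped FBS medium treated with compound plus 1nM final 17-beta-estradiol for 16 hr at 37C. Beta-lactamase reporter read by FRET substrate fluorescence after 2 hours at room temperature.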

[5] = qHTS assay to identify small molecule agonists of the androgen receptor (AR) signaling pathway in the presence of an antagonist - cell viability counter screen (AID 1259379; active means well fitted curve in the direction sought with a large enough effect in the repeat runs; an effect the other way counts as inactive or inconclusive;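 further: MDA-kb2 human breast cancer cells carrying an MMTV luciferase reporter; series mostly up to about 92 µM; nearly all actives have a fitted effect of over 25% in size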)
How it was run: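 Each compound was tested at 15 concentrations on MDA-kb2 cells in the presence of 3.0uM nilutamide. Viability was measured by CellTiter-Fluor fluorescence after a 16 hr incubation at 37C in a CO2-free atmosphere.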

[6] = qHTS assay to identify small molecule agonists of the estrogen receptor beta (ER-beta) signaling pathway - cell viability counter screen (AID 1259380; active means well fitted curve in the direction sought with a large enough effect in the repeat runs; an effect the other way counts as inactive or inconclusive; further: nearly all actives have a fitted effect of over 30% in size)
How it was run: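 Compounds dissolved in DMSO were pin-transferred onto ER-beta-UAS-bla HEK293T cells that had settled 6 hr, and exposure ran 16 hr at 37C. Following the reporter read, CellTiter-Glo luminescence after 30 min at room temperature indicated cytotoxicity.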

[7] = qHTS assay to identify small molecule antagonists of the estrogen receptor beta (ER-beta) signaling pathway - cell viability counter screen (AID 1259382; active means well fitted curve in the direction sought with a large enough effect in the repeat runs; an effect the other way counts as inactive or inconclusive; further: series mostly up to about 92 µM; nearly all actives have a fitted effect of over 55% in size)
How it was run: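 CellTiter-Glo ATP luminescence measured after the LiveBLAzer read in the same wells; ER-beta-UAS-bla HEK293T cells, 16 hr compound treatment with 1nM 17-beta-estradiol agonist at 37C, 5% CO2.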

[8] = molecular target: Estrogen receptor (Homo sapiens) (UniProt P03372); experiment: qHTS assay to identify small molecule agonists of the estrogen receptor alpha (ER-alpha) signaling pathway in the presence of an antagonist (AID 1259383); further: top concentration of the series differs between compounds; nearly all actives have a fitted effect of over 15% in size
How it was run: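 Luminescent ERE-luciferase reporter, VM7Luc4E2 cells (endogenous ER-alpha); 10.0nM ICI-182,780 final; 15-point compound titration; 22hr at 37C; ONE-Glo, 30min RT.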

[9] = qHTS assay to identify small molecule agonists or antagonists of the thyroid stimulating hormone receptor (TSHR) signaling pathway - wild type cell line counter screen (AID 1259384)
How it was run: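 Wild-type Hek293 cells, 800/well, 18 h at 37C, then compound with Ro20-1724 for 30 min RT. cAMP by HTRF (cAMP-d2/anti-cAMP cryptate), 1 h RT, fluorescence read. 15 concentrations, triplicates.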

[10] = molecular target: Androgen receptor (Homo sapiens) (UniProt P10275); experiment: qHTS assay to identify small molecule agonists of the androgen receptor (AR) signaling pathway in the presence of an antagonist (AID 1259381); further: nearly all actives have a fitted effect of over 15% in size
How it was run: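 Plated MDA-kb2 cells (3,000/well) were pre-incubated 5hr, given nilutamide (3.0uM final) or buffer, then dosed with compounds in DMSO at 15 concentrations. Luciferase activity was quantified by luminescence after 16hr at 37C.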

Measured: Potency

Estrogen receptor (Homo sapiens), sequence (P03372 whole entry, looked up): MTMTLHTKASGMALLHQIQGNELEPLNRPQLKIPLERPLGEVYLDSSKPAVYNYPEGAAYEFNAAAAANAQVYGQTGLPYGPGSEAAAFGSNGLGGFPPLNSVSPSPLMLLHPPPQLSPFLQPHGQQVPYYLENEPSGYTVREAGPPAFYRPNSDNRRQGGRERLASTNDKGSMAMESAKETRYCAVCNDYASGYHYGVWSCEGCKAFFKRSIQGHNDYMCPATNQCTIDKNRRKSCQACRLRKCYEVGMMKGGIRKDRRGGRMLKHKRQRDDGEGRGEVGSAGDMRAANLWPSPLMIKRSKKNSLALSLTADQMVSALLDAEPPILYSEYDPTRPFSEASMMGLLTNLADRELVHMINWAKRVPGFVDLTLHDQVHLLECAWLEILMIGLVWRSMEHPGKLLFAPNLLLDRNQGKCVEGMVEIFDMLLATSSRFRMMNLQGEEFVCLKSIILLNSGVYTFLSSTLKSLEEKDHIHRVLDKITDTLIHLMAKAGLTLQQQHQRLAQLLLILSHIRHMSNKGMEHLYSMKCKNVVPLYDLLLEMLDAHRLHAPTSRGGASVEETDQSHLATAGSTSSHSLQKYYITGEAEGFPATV
Estrogen receptor beta (Homo sapiens), sequence (Q92731 whole entry, looked up): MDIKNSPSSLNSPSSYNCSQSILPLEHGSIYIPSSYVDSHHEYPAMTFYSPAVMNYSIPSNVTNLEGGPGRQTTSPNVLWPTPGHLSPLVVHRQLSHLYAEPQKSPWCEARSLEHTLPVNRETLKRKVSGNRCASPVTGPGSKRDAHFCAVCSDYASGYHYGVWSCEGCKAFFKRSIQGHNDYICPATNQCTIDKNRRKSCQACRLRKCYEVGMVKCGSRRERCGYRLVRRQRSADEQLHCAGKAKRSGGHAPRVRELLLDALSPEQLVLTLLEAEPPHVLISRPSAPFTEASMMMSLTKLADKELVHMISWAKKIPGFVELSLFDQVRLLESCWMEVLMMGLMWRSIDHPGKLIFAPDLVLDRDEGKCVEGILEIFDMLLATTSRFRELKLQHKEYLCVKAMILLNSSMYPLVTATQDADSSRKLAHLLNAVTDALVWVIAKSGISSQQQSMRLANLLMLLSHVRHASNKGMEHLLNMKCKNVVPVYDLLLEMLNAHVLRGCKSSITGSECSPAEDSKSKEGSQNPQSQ
Androgen receptor (Homo sapiens), sequence (P10275 whole entry, looked up): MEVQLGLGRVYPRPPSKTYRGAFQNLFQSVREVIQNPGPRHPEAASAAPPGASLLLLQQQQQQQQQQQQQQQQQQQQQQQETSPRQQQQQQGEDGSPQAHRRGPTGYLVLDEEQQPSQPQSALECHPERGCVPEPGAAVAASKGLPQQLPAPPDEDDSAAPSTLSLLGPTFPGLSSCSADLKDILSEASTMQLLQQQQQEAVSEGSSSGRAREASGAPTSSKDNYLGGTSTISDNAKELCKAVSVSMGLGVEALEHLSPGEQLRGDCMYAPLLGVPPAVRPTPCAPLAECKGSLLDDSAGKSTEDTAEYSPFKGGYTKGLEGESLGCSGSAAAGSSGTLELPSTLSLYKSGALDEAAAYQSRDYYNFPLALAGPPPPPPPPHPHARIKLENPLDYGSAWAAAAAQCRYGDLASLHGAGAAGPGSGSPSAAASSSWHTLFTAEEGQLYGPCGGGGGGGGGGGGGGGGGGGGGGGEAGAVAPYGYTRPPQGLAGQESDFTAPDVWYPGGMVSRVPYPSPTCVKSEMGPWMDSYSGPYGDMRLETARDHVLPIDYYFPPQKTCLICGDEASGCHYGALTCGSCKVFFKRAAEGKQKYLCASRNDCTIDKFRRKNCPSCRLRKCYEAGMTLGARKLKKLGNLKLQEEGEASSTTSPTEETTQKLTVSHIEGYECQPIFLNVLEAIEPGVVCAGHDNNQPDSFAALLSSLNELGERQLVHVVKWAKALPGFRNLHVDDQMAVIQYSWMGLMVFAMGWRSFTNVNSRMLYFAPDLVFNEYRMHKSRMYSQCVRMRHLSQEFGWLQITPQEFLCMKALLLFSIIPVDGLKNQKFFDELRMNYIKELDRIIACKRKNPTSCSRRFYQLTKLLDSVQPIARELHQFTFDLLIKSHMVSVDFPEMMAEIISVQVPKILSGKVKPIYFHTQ

C=C1CC[C@H]2C[C@@H]1C2(C)C
inactive: [1] | [2] | [3] | [4] | [5] | [6] | [7] | [8] | [9]

CCCCCCOC(=O)CCCCC(=O)OCCCCCC
inactive: [1] | [2] | [3] | [4] | [5] | [7] | [8] | [9]

COC(=O)c1c(Cl)c(Cl)c(C(=O)OC)c(Cl)c1Cl
inactive: [1] | [2] | [3] | [4] | [5] | [7] | [8] | [9]

CC/C=C\CCOC(C)=O
inactive: [1] | [2] | [3] | [4] | [5] | [6] | [7] | [8] | [9]

Nc1c[n+](N2CCOCC2)no1
inactive: [1] | [2] | [3] | [4] | [5] | [6] | [7] | [8] | [9]

CC(=O)OCC(=O)[C@@]1(O)CCC2C3CCC4=CC(=O)CC[C@]4(C)C3[C@@H](O)C[C@@]21C (stereo partly drawn)
inactive: [1] | [2] | [3] | [4] | [5] | [6] | [7] | [9]

CCC(C)C1CCCCC1=O (stereo not drawn)
inactive: [1] | [2] | [3] | [4] | [5] | [6] | [7] | [8] | [9]

CCS(=O)(=O)c1ccc(OC)c(C(=O)OC)c1
inactive: [1] | [2] | [3] | [4] | [5] | [6] | [7] | [8]

C[C@H](NC(CCc1ccccc1)C(=O)O)C(=O)N1CCC[C@H]1C(=O)O (stereo partly drawn)
inactive: [1] | [2] | [3] | [4] | [5] | [6] | [7] | [8] | [9]

O=[N+]([O-])c1ccc(F)cc1F
inactive: [1] | [2] | [3] | [4] | [5] | [6] | [7] | [8]

CCC(=O)OC(C)c1ccccc1 (stereo not drawn)
inactive: [1] | [2] | [3] | [4] | [5] | [6] | [7] | [8] | [9]

CCN1CCC[C@H]1CNC(=O)c1c(O)c(Cl)cc(Cl)c1OC
inactive: [1] | [2] | [3] | [4] | [5] | [6] | [7] | [8] | [9]

c1cnc(N2CCN(Cc3ccc4c(c3)OCO4)CC2)nc1
inactive: [1] | [2] | [3] | [4] | [5] | [6] | [7] | [8] | [9]

O=C1CCCCCCCCCCCN1
inactive: [1] | [2] | [3] | [4] | [5] | [6] | [7] | [8] | [9]

C=CCOCC(CC)(CO)COCC=C
inactive: [1] | [2] | [3] | [4] | [5] | [6] | [7] | [9]

NC(=O)c1cn(Cc2c(F)cccc2F)nn1
inactive: [1] | [2] | [3] | [4] | [5] | [7] | [9]

O=C(CCCN1CCN(c2ccccn2)CC1)c1ccc(F)cc1
inactive: [1] | [2] | [3] | [4] | [5] | [7] | [9]

COC(=O)c1cc(C(=O)OC)cc(S(=O)(=O)O)c1
inactive: [1] | [2] | [3] | [4] | [5] | [6] | [7] | [9]

CN1C(=O)N(C)C(O)C1O (stereo not drawn)
inactive: [1] | [2] | [3] | [4] | [5] | [6] | [7] | [8] | [9]

Cc1cc2c(cc1S(N)(=O)=O)S(=O)(=O)CCC2
inactive: [1] | [2] | [3] | [4] | [5] | [6] | [7] | [8] | [9]

CC(C)(C)c1nnc(NS(=O)(=O)c2ccccc2)s1
inactive: [1] | [2] | [3] | [4] | [5] | [6] | [7] | [8] | [9]

O=C1CCCC(=O)C1
inactive: [1] | [2] | [3] | [4] | [5] | [6] | [7]

ClC(Cl)(Br)Br
inactive: [1] | [2] | [3] | [4] | [5] | [6] | [10] | [7] | [8] | [9]

CCCCOCCOCCOCCCC
inactive: [1] | [2] | [3] | [4] | [5] | [6] | [7] | [9]
